Methyltransferases = Primary Screen for Target Class Profiling of Small Molecule Inhibitors of Methyltransferases; purified enzyme, MTase-Glo SAH luminescence; active compounds read low; calls only at 40 µM; 25,000 tested, 3.9% active; AID 1745853, 2022; call rule not given here
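Each enzyme was reacted with SAM and its substrate, with compounds tested once at 40 uM; SAH formed was read by MTase-Glo luminescence.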
Of the large screens only hits and unclear results are named; the others gave an inactive call; ! = a repeat was not active. Only a selection was taken, and hits are over-represented in it overall.

CCCn1c(=O)c2ccc(C(=O)NCC(C)C)cc2n2c(SCC(=O)Nc3cccc(F)c3)nnc12	none
CC(C)C[C@@H](N)C(=O)N[C@H]1C(=O)N[C@@H](CC(N)=O)C(=O)N[C@H]2C(=O)N[C@H]3C(=O)N[C@H](C(=O)N[C@H](C(=O)O)c4cc(O)cc(O)c4-c4cc3ccc4O)[C@H](O)c3ccc(c(Cl)c3)Oc3cc2cc(c3O[C@@H]2O[C@H](CO)[C@@H](O)[C@H](O)[C@H]2O[C@H]2C[C@](C)(N)[C@H](O)[C@H](C)O2)Oc2ccc(cc2Cl)[C@H]1O	none
CC1CCCCN1CCN1C(=O)c2ccc(-c3ccco3)n2CC1(C)C(=O)NC1CCCCCC1 (configuration not stated)	none
CC(=O)O[C@@H]1[C@@H](CO)O[C@@](CO)(O[C@H]2O[C@H](COC(=O)/C=C/c3ccccc3)[C@@H](O)[C@H](O)[C@H]2O)[C@H]1O	none
O=C(CNC(=O)c1cccc(C(F)(F)F)c1)N[C@@H]1CCN(Cc2ccc(Cl)cc2)C1	none
Cc1ccc(CN2C(=O)c3cc4occc4n3CC2(C)C(=O)NC2CCC(C)CC2)cc1 (configuration not stated)	none
CC(C)CCn1c(=O)c2ccccc2n2c(SCc3ccccc3F)nnc12	none
CC(C)Cn1c(=O)c2ccc(C(=O)NC(C)C)cc2n2c(SCC(=O)NC(C)(C)C)nnc12	none
COc1ccc(CCN(C)CCCOc2nsc(-c3ccccc3)n2)cc1OC	Methyltransferases active
CC1(C)CC[C@@]2(C(=O)O[C@@H]3O[C@H](CO)[C@@H](O)[C@H](O)[C@H]3O)C(C1)C1=CCC3[C@@]4(C)CC[C@@H](O[C@@H]5O[C@H](C(=O)O)[C@@H](O[C@@H]6OC[C@@H](O)[C@H](O)[C@H]6O)[C@H](O[C@@H]6OC[C@](O)(CO)[C@H]6O)[C@H]5O)C(C)(C)C4CC[C@@]3(C)[C@]1(C)C[C@H]2O (some centres not stated)	none
CCOC(=O)c1cc2n(n1)CC(C)(C(=O)NC1CCCCC1)N(c1cccc(CC)c1)C2=O (configuration not stated)	none
COCCCNC(=O)C1(C)Cn2nc(-c3ccccc3)cc2C(=O)N1Cc1ccc(OC)cc1 (configuration not stated)	none
Cc1[nH]c(/C=C2\C(=O)Nc3cc(-c4ccccc4)ccc32)c(C)c1CCC(=O)O	none
CCOc1ccc(-c2cc(NC(=O)c3c(F)cccc3F)c(C(=O)O)s2)cc1	Methyltransferases active
CCCOc1ccc(CN2C(=O)c3cc4occc4n3CC2(C)C(=O)NC2CCCC(C)C2C)cc1 (configuration not stated)	none
Cc1ccc(NC(=O)CN(C)S(=O)(=O)c2ccc3[nH]c4c(c3c2)CCCC4)c(Br)c1	none
COc1ccccc1CN1C(=O)c2cc3sccc3n2CC1(C)C(=O)NC1CCCCCCC1 (configuration not stated)	none
O=C(c1ccc(OCCCc2cnc[nH]2)cc1)C1CC1	none
CC(C)=CC/C=C(\C)[C@H]1CC[C@]2(C)[C@@H]1[C@H](O)C[C@@H]1[C@@]3(C)CC[C@H](O)C(C)(C)[C@@H]3[C@@H](O[C@@H]3O[C@H](CO)[C@@H](O)[C@H](O)[C@H]3O)C[C@]12C	none
CC(C)CCNC(=O)C1(C)Cn2nc(C(=O)NCc3cccnc3)cc2C(=O)N1C (configuration not stated)	none
COc1ccccc1CNC(=O)C1c2c(n(C)c3ccccc23)SCC(=O)N1c1cccc(F)c1 (configuration not stated)	none
COc1ccc2c(c1)c(NC(C)=O)c1n2CC(C)(C(=O)NC2CCCC2)N(Cc2cccs2)C1=O (configuration not stated)	none
COc1cc2ncnc(Nc3cccc(Cl)c3)c2cc1OC	Methyltransferases active
CC(C)c1cccc(N2C(=O)c3ccccc3CC2(C)C(=O)NCc2ccccc2)c1 (configuration not stated)	none
CC(C(=O)NCc1cccc(Cl)c1)n1ccc2cc(S(=O)(=O)N3CCCCC3)ccc21 (configuration not stated)	none
CCCn1c(=O)c2ccccc2n2c(SCc3cccc(F)c3)nnc12	none
O=C(CCc1nnc2n(Cc3ccccc3)c(=O)c3ccccc3n12)N1CCN(c2cccc(Cl)c2)CC1	none
O=C(Cn1nc2n(Cc3ccccc3)c(=O)c3ccccc3n2c1=O)c1ccc(Br)cc1	none
C=C(C)C(=O)O[C@H]1/C(C=O)=C\CC/C(CO)=C/[C@H]2OC(=O)C(=C)[C@@H]2[C@@H]1OC	none
COc1ccc(CNC(=O)C2(C)Cn3cnc(C(=O)NCc4cccc(C)c4)c3C(=O)N2C2CC2)cc1 (configuration not stated)	none
O=C(Nc1ccc(Cl)cc1)N1Cc2c(sc3c2CCCC3)-n2cccc2C1c1cccc(F)c1 (configuration not stated)	none
COc1ncc(-c2ccc3nccc(-c4ccnnc4)c3c2)cc1NS(=O)(=O)c1ccc(F)cc1F	Methyltransferases active
C=C1C(OC2OC(CO)C(O)C(O)C2O)CC2C(C)(C)C(O)CCC2(C)C1CC/C(C)=C\COC(=O)CC(=O)O (configuration not stated)	Methyltransferases active
O=C(NCCCc1ccccc1)c1cccc(-c2cc(O)c3ncccc3c2)c1	Methyltransferases active
CC1(C(=O)NC2CCCCC2)Cn2nc(-c3ccco3)cc2C(=O)N1Cc1ccccc1Cl (configuration not stated)	none
CC(=O)NC1CCN(C(=O)c2coc(COc3cccc(C(F)(F)F)c3)n2)C1 (configuration not stated)	none
CN(C)CCCn1cc(C2=C(c3c[nH]c4ccccc34)C(=O)NC2=O)c2ccccc21	Methyltransferases active
O=C1Nc2ccccc2C12CN(Cc1ccc(C(F)(F)F)cc1)C2	none
COc1ccc(S(=O)(=O)Nc2nc(-c3cccc([N+](=O)[O-])c3)cs2)cc1OC	none
COc1cc2c(cc1OC)N1C(=O)C[C@]34C=CCN5CC[C@@H]2[C@@H](CC3)[C@]514	Methyltransferases active
CCOc1ccccc1CN1C(=O)c2ccc(-c3ccco3)n2CC1(C)C(=O)NC1CCCCC1C (configuration not stated)	none
Cc1ccc(Cn2c(=O)c3ccccc3n3c(CCC(=O)N4CCN(C5CCCCC5)CC4)nnc23)cc1	none
Cc1cc(Nc2nc(-c3ccccc3)nc3ccccc23)n[nH]1	none
Cc1ccc(NC(=O)Cn2nc3n(C)c(=O)c4ccc(C(=O)NC5CCCCC5)cc4n3c2=O)cc1	none
O=c1c2ccccc2n2c(-c3cccc(Cl)c3)nnc2n1CCc1ccccc1	none
COc1cc2ncnc(N3CCC(Oc4cnc5ccccc5n4)C3)c2cc1OC (configuration not stated)	none
CC1CCC2(C(=O)OC3OC(CO)C(O)C(O)C3O)CCC3(C)C(=CCC4C5(C)CC(O)C(O)C(C)(C(=O)O)C5CCC43C)C2C1(C)O (configuration not stated)	none
CCC(C)C(=O)O[C@@H]1[C@@H](O)[C@@H](O[C@H]2O[C@H](CO)[C@@H](O)[C@H](O)[C@H]2O)O[C@H](CO)[C@H]1O (some centres not stated)	none
COc1cc(N2CCN(C)CC2)ccc1Nc1nccc(-c2cn(C)c3cnccc23)n1	none
COc1ccc2c(c1)N1C(=O)C[C@@]34C=CC[N@+]5([O-])CC[C@H]2[C@H](CC3)[C@@]145	none
CC1(C)CC[C@]2(C(=O)O[C@@H]3O[C@H](CO)[C@@H](O)[C@H](O)[C@H]3O)CC[C@]3(C)C(=CCC4[C@@]5(C)CC[C@H](O[C@H]6O[C@H](CO)[C@@H](O)[C@H](O[C@@H]7O[C@H](CO)[C@@H](O)[C@H](O)[C@H]7O)[C@H]6O)C(C)(C)C5CC[C@]43C)[C@@H]2C1 (some centres not stated)	none
OC[C@H]1O[C@@H](OCc2ccccc2)[C@H](O[C@@H]2OC[C@@H](O)[C@H](O)[C@H]2O)[C@@H](O)[C@@H]1O	none
CCCCN1C(=O)c2cc(C(=O)Nc3ccc(OC)cc3OC)nn2CC1(C)C(=O)NC1CCCC1 (configuration not stated)	none
CC(=O)O[C@H]1C[C@@H](O)C(C)(C)C2C[C@@H](OC(C)=O)[C@@]3(C)C4=CCC(C(CO)CC(O)C5OC5(C)C)[C@]4(C)CCC3[C@]21C (some centres not stated)	none
CN(c1ccccc1CNc1nc(Nc2ccc3c(c2)CC(=O)N3)ncc1C(F)(F)F)S(C)(=O)=O	Methyltransferases active
CCc1ccccc1N1C(=O)c2cc(C(C)(C)C)nn2CC1(C)C(=O)NCc1ccccc1 (configuration not stated)	none
COc1ccc(-c2cc3n(n2)CC(C)(C(=O)NCc2ccccc2OC)N(CCCc2ccccc2)C3=O)cc1 (configuration not stated)	none
CCCCN1C(=O)CSc2c(c3ccccc3n2C)C1C(=O)NCCC(C)C (configuration not stated)	none
Cc1ccc(NC(=O)c2ncn3c2C(=O)N(C2CC2)C(C)(C(=O)NC2CCCC2)C3)c(Cl)c1 (configuration not stated)	none

Screening data from PubChem.
